Our source for the Potency, activity change, negative = inhibition and activity change, negative = cytotoxic values is PubChem BioAssay (NCATS).

Records with an inconclusive call do not appear. Values without a mark were called inactive. The source made the active and inactive calls. Calls follow the shape of the dose curve; as a rule, active = well fitted curve in the direction sought with a large enough effect; inconclusive = small, poorly fitted or top-dose-only effect, or another doubt; inactive = no such curve, though single readings can be large; an effect the other way counts as inactive or inconclusive.

The nature of assay [1]: P-glycoprotein substrates identified in KB-8-5-11 adenocarcinoma cell line, qHTS therapeutic library screen (AID 1346987). Also: nearly all actives have a fitted effect of over 65% in size. Also: potency is read from the fitted curve at half-maximal effect. The method, boiled down:
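KB-8-5-11: colchicine-selected sub-line of KB-3-1 over-expressing P-gp; assay medium lacked colchicine. 72 h drug exposure at 37 degree C, CellTiter-Glo.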
Background: In qHTS, concentration-response curves come from the screen itself.

The nature of assay [2]: NS1 protein of Zika virus - qHTS assay to identify small molecule inhibitors in human HEK 293 cells (AID 1347053).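 Also: series mostly up to about 46 µM; plate controls were infected untreated cells for no effect and uninfected cells for full effect; nearly all actives have a fitted effect of over 55% in size.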 The method, boiled down:
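HEK 293 cells pretreated with compound for 1 h, then infected with ZIKV MR766 (MOI 0.5) for 24 h at 37 C. NS1 detected by TR-FRET with two anti-NS1 antibodies; normalized to uninfected (0%) and infected (100%) wells.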

Assay [3] can be described thus: qHTS of pediatric cancer cell lines to identify multiple opportunities for drug repurposing: Primary screen for TC32 cells (AID 1347089). Also: % is scaled to controls: 0 for no effect and ±100 for the full control effect; nearly all actives have a fitted effect of over 60% in size. The method, boiled down: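 Luminescent ATP read-out (CellTiter-Glo) of metabolically active TC32 cells after 48 h exposure. Concentration-response curves came from 11-point (MIPE, 0.78 nM–46 µM) or 8-point (NPC, 0.59 nM–46 µM) primary titrations; follow-up used 11 points.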

Assay [4] in a line: qHTS of pediatric cancer cell lines to identify multiple opportunities for drug repurposing: Primary screen for DAOY cells (AID 1347090).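 Also: series mostly up to about 46 µM; plate controls were DMSO for no effect and bortezomib for full effect; nearly all actives have a fitted effect of over 55% in size.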 Put shortly: (§1)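 Eight- or eleven-point concentration series, 48 h treatment at 37 degrees C in growth media; readout CellTiter-Glo luminescence. Potency and efficacy were taken from the concentration-response curves.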
Assay [5] in a line: qHTS of pediatric cancer cell lines to identify multiple opportunities for drug repurposing: Primary screen for SJ-GBM2 cells (AID 1347091).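 Also: plate controls were DMSO neutral control for no effect and bortezomib for full effect.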 The method, boiled down: as §1
A short description of assay [6]: qHTS of pediatric cancer cell lines to identify multiple opportunities for drug repurposing: Primary screen for A673 cells (AID 1347092). Also: % is scaled to controls: 0 for no effect and ±100 for the full control effect; nearly all actives have a fitted effect of over 45% in size. The method, boiled down:
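Cell viability of A673 measured by CellTiter-Glo ATP luminescence after 48 hours compound exposure. Dilution series spanned 0.78 nM to 46 µM (MIPE, 11-point) or 0.59 nM to 46 µM (NPC, 8-point); bortezomib 2.3 uM positive control.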

A short description of assay [7]: qHTS of pediatric cancer cell lines to identify multiple opportunities for drug repurposing: Primary screen for SK-N-MC cells (AID 1347093). Also: potency is read from the fitted curve at half-maximal effect.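 As to activity change, negative = cytotoxic: series mostly up to about 46 µM; plate controls were DMSO neutral control for no effect and bortezomib for full effect.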 The method, boiled down: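 Metabolically active cells were quantified by ATP-dependent luminescence (CellTiter-Glo, 15 min at room temperature) following 48 h treatment. Cells had been plated at 500-1,000 per well and settled for 5 h beforehand.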

A short description of assay [8]: qHTS of pediatric cancer cell lines to identify multiple opportunities for drug repurposing: Primary screen for BT-37 cells (AID 1347094).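 Also: series mostly up to about 57 µM; plate controls were DMSO for no effect and bortezomib for full effect.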 Put shortly:
(§2)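 Plated cells (500-1,000 per well, growth media) were allowed to settle for 5 hours, treated with compound dilutions for 48 hours, then lysed with CellTiter-Glo for 15 min at room temperature before luminescence reading.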

Assay [9] is described as follows: qHTS of pediatric cancer cell lines to identify multiple opportunities for drug repurposing: Primary screen for NB-EBc1 cells (AID 1347095).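 Also: plate controls were DMSO neutral control for no effect and bortezomib for full effect.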 The method, boiled down: as §2
A short description of assay [10]: qHTS of pediatric cancer cell lines to identify multiple opportunities for drug repurposing: Primary screen for U-2 OS cells (AID 1347096).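 Also: plate controls were DMSO wells for no effect and bortezomib positive control wells for full effect; nearly all actives have a fitted effect of over 50% in size.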 The method, boiled down:
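Cells (500-1,000/well) in growth media were settled 5 h at 37 degrees C, then given compounds for 48 h. Viability was read as CellTiter-Glo luminescence. Primary runs used MIPE at 11 points (0.78 nM-46 µM) and NPC at 8 points (0.59 nM-46 µM); follow-ups used 11 points.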

On to `COc1cc(OC)cc(OC)c1`, for which the Potency entry in assay [1], in assay [2], in assay [3], in assay [4], in assay [5] and in assay [6] was “inactive” in each case. In addition, the Potency entry in [7], in assay [8], in assay [9] and in [10] was “inactive” in each case.

Turning to `COc1cc2c(cc1OC)C(C(C(=O)N(CCc1ccc(OC)c(OC)c1OC)CCc1ccc(OC)c(OC)c1OC)c1ccccc1)=NCC2` (stereo not drawn), in [1], the Potency is 9.2 µM (active). Moreover, the Potency entry in assay [2], in assay [3], in assay [4], in assay [5], in assay [6] and in assay [9] was “inactive” in each case.

On to `C[C@H](O)C(=O)Nc1c(I)c(C(=O)NC(CO)CO)c(I)c(C(=O)NC(CO)CO)c1I`, for which the Potency entry in assay [1], in [2], in [3], in assay [4], in assay [5] and in assay [6] was “inactive” each time. In addition, the Potency result in assay [7], in [9] and in assay [10] was “inactive” each time.

Consider `Cc1ncc(CSSCc2cnc(C)c(O)c2CO)c(CO)c1O`, for which the Potency result in assay [1], in assay [2], in assay [3], in assay [4], in [5] and in assay [6] was “inactive” in each case. Further, the Potency entry in assay [7], in assay [9] and in assay [10] was “inactive” throughout.

With `NC[C@H]1O[C@H](O[C@H]2[C@H](O[C@@H]3O[C@H](CO)[C@@H](O)[C@H]3O)C(O)[C@H](N)C[C@@H]2N)[C@H](N)[C@@H](O)[C@@H]1O` (stereo partly drawn), in [1], the Potency result is “inactive”. The activity change, negative = inhibition in assay [2] is -23.8% [at 9.2 µM]. Moreover, the activity change, negative = cytotoxic in assay [3] was 6.72% [at 9.17 µM]; in assay [4], 6.37% [at 9.22 µM]; in [5] it was 15.5% [at 9.22 µM]; in assay [6] it was -0.207% [at 9.22 µM]; in [7] it was -3.87% [at 9.22 µM]; in [8], 10.7% [at 11.5 µM]. Further, the activity change, negative = cytotoxic is 28.9% [at 9.22 µM] in [9] and 11.5% [at 9.22 µM] in assay [10].

Take `CCC(C(=O)OCCN(CC)CC)c1ccccc1` (stereo not drawn): the Potency result in [1], in assay [2], in assay [3], in assay [4], in assay [5] and in [6] was “inactive” each time. Further, the Potency result in [9] and in assay [10] was “inactive” in each case. Besides, the Potency in assay [7] was 23.7 µM (active).

For `CCCCC(=O)O[C@]1(C(=O)CO)CC[C@H]2[C@@H]3CCC4=CC(=O)CC[C@]4(C)[C@H]3[C@@H](O)C[C@@]21C`, the Potency result in [1], in [2], in [3], in assay [4], in [5] and in [6] was “inactive” each time. For the same compound, the Potency entry in assay [7], in [9] and in assay [10] was “inactive” each time.

As to `COc1c2occc2c(OC)c2c(=O)cc(C)oc12`, the Potency result in assay [1], in assay [2], in assay [3], in assay [4], in assay [5] and in assay [6] was “inactive” throughout. For the same compound, the Potency entry in assay [7], in assay [9] and in [10] was “inactive” in each case.

Regarding `C[C@]12CC[C@@H]3c4ccc(O)cc4CC[C@H]3[C@@H]1C[C@@H](O)[C@@H]2O`, the Potency result in [1], in assay [2], in assay [3], in assay [4], in assay [5] and in assay [6] was “inactive” each time. Also, the Potency entry in assay [7], in [8] and in [10] was “inactive” throughout.

As for `Nc1ccc(/C=C/c2ccc(N)cc2S(=O)(=O)O)c(S(=O)(=O)O)c1`, the Potency entry in assay [1] is “inactive”. In addition, the activity change, negative = inhibition in assay [2] was -8.83% [at 0.593 µM]. In addition, the activity change, negative = cytotoxic in [3] was 14.3% [at 0.594 µM]; in [4] it was 10% [at 0.597 µM]; in assay [5], 4.37% [at 0.597 µM]; in [6], 1.22% [at 0.597 µM]; in assay [7], -3.26% [at 0.597 µM]; in assay [9], 25.1% [at 0.597 µM]. Also, in [10], the activity change, negative = cytotoxic was 17% [at 0.597 µM].

Turning to `O=C1c2ccccc2C(=O)C1c1ccccc1`, the Potency entry in assay [1], in assay [2], in assay [3], in assay [4], in assay [5] and in assay [6] was “inactive” each time. The Potency result in assay [7], in assay [9] and in [10] was “inactive” throughout.

Regarding `CC(=O)Nc1c(I)cc(I)c(C(=O)O)c1I`, the Potency entry in [1], in assay [2], in assay [3], in assay [4], in assay [5] and in [6] was “inactive” in each case. In addition, the Potency entry in assay [7], in assay [9] and in [10] was “inactive” in each case.

As for `C=CCc1ccc(O)c(OC)c1`, the Potency entry in [1], in assay [2], in assay [3], in assay [4], in [5] and in [6] was “inactive” throughout. The Potency result in [7], in assay [9] and in assay [10] was “inactive” each time.

Turning to `CCN(CC)C(=O)/C(C#N)=C/c1cc(O)c(O)c([N+](=O)[O-])c1`, the Potency entry in [1], in assay [2], in assay [3], in assay [4], in assay [5] and in assay [6] was “inactive” throughout. Further, the Potency result in assay [7] and in assay [10] was “inactive” each time.

Take `CC(C)(C(=O)c1cccnc1)c1cccnc1`: the Potency result in [1], in assay [2], in [3], in assay [4], in assay [5] and in [6] was “inactive” in each case. Further, the Potency entry in assay [7], in assay [9] and in [10] was “inactive” throughout.

Turning to `CCOC(=O)OC(C)OC1=C(C(=O)Nc2ccccn2)N(C)S(=O)(=O)c2ccccc21` (stereo not drawn), the Potency entry in [1], in assay [2], in assay [3], in [4], in assay [5] and in assay [6] was “inactive” throughout. For the same compound, the Potency result in [7], in assay [9] and in assay [10] was “inactive” throughout.
